According to PubChem BioAssay:

Experiments:
[1] = target: Tumor necrosis factor receptor superfamily member 10B (Homo sapiens) (UniProt O14763); experiment: caspase-8 TRAIL sensitization, hit retest, confirmation, cell-based, NB7+caspase-8, with/without TRAIL, luminescence panel (AID 651596); details: NB7 neuroblastoma + caspase-8, TRAIL sensitization, luminescence viability, with TRAIL, mean of runs, at 10 µM, stronger effect = higher value
[2] = as above; details: NB7 neuroblastoma + caspase-8, without TRAIL, luminescence viability, without TRAIL, mean of runs, at 10 µM
[3] = target: Tumor necrosis factor receptor superfamily member 10B (Homo sapiens) (UniProt O14763); experiment: TRAIL sensitizers in caspase-8 expressing neuroblastoma cells, dose response, NB7 cells plus caspase-8, luminescence, panel (AID 652002); details: NB7 neuroblastoma +caspase-8, TRAIL sensitization, luminescence viability, NB7+Caspase-8, with TRAIL, run 1; at 12.5 µM (top of the series)
[4] = target: Tumor necrosis factor receptor superfamily member 10B (Homo sapiens) (UniProt O14763); experiment: as above; details: NB7 neuroblastoma +caspase-8, TRAIL sensitization, luminescence viability, NB7+Caspase-8, with TRAIL, run 2; at 12.5 µM (top of the series)
[5] = as above; details: NB7 neuroblastoma +caspase-8, no TRAIL, compound-alone cytotoxicity counter-screen, luminescence viability, NB7+Caspase-8, run 1; at 12.5 µM (top of the series) unless noted
[6] = as above; details: NB7 neuroblastoma +caspase-8, no TRAIL, compound-alone cytotoxicity counter-screen, luminescence viability, NB7+Caspase-8, run 2; at 12.5 µM (top of the series) unless noted

Chain of Tumor necrosis factor receptor superfamily member 10B (Homo sapiens) (O14763 whole entry, looked up): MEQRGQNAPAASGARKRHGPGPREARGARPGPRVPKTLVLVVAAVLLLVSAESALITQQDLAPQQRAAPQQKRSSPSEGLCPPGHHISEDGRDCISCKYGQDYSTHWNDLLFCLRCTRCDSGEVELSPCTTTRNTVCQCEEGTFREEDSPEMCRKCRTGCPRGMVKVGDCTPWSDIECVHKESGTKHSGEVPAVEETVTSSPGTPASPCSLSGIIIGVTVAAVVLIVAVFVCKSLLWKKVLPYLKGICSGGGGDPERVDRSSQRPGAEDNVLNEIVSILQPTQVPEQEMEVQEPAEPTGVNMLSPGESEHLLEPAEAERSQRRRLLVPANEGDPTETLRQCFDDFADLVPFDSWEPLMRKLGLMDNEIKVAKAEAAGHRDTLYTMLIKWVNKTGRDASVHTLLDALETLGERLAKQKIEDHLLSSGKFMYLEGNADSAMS

Question: With `CN1C[C@@H]2[C@@H]3C(=O)N(Cc4ccccc4)C(=O)[C@@H]3[C@](Cc3ccccc3)(C1=O)N2C(=O)c1ccc(C(C)(C)C)cc1` as the compound, how does the activity [1] read?
Answer: Its activity is 74.5%.

Question: What about the activity [2] of the same compound?
Answer: The activity was 47.9%.

Question: And the activity, % sensitization [3]?
Answer: The activity, % sensitization was -1.09%.

Question: And the activity, % sensitization [4]?
Answer: Its activity, % sensitization is 15.8%.

Question: And the activity, % sensitization [5]?
Answer: Its activity, % sensitization is 7.44%.

Question: And the activity, % sensitization [6]?
Answer: The activity, % sensitization was -17%.

Question: With `COCCNc1c(-c2cc3ccc(C)c(C)c3[nH]c2=O)nc2ccccn12` as the compound, how does the activity [1] read?
Answer: Its activity is 64.9%.

Question: And the activity [2]?
Answer: The activity was 47.6%.

Question: And the activity, % sensitization [3]?
Answer: The activity, % sensitization was 60.1%.

Question: What about the activity, % sensitization [4] of the same compound?
Answer: The activity, % sensitization was 54.8%.

Question: And the activity, % sensitization [5]?
Answer: Its activity, % sensitization is -1.27%.

Question: What about the activity, % sensitization [6] of the same compound?
Answer: Its activity, % sensitization is 53.5%.

Question: Which activity [1] does the source give for `Cc1ccc(S(=O)(=O)Nc2ccccc2C(=O)Nc2nc(-c3ccc(F)cc3)cs2)cc1` here?
Answer: The activity was 56.5%.

Question: And the activity [2]?
Answer: The activity was 51.6%.

Question: What about the activity, % sensitization [3] of the same compound?
Answer: The activity, % sensitization was 32%.

Question: What about the activity, % sensitization [4] of the same compound?
Answer: Its activity, % sensitization is 39.6%.

Question: And the activity, % sensitization [5]?
Answer: Its activity, % sensitization is 24.6%.

Question: And the activity, % sensitization [6]?
Answer: The activity, % sensitization was 40.4%.

Question: For `O=c1[nH]c(=S)[nH]c2c1C(c1ccc(Cl)c(Cl)c1)OC(CCc1ccccc1)C2` (stereo not given), which activity [1] is on record?
Answer: Its activity is 57.9%.

Question: What about the activity [2] of the same compound?
Answer: The activity was 37.3%.

Question: What about the activity, % sensitization [3] of the same compound?
Answer: Its activity, % sensitization is -9.52%.

Question: What about the activity, % sensitization [4] of the same compound?
Answer: Its activity, % sensitization is -15.8%.

Question: And the activity, % sensitization [5]?
Answer: The activity, % sensitization was -5.58%.

Question: And the activity, % sensitization [6]?
Answer: Its activity, % sensitization is 14%.

Question: Which activity [1] does the source give for `Cc1cc2nc3ccc(N(C)C)cc3nc2cc1N` here?
Answer: Its activity is 52.4%.

Question: What about the activity [2] of the same compound?
Answer: The activity was 32.9%.

Question: What about the activity, % sensitization [3] of the same compound?
Answer: Its activity, % sensitization is 38.9%.

Question: What about the activity, % sensitization [4] of the same compound?
Answer: Its activity, % sensitization is 39.1%.

Question: And the activity, % sensitization [5]?
Answer: The activity, % sensitization was 24.2%.

Question: And the activity, % sensitization [6]?
Answer: Its activity, % sensitization is 12.1%.

Question: With `COc1cccc(N/C=C/C(=O)c2ccc(Cl)cc2)c1` as the compound, how does the activity [1] read?
Answer: Its activity is 58%.

Question: And the activity [2]?
Answer: The activity was 50%.

Question: What about the activity, % sensitization [3] of the same compound?
Answer: Its activity, % sensitization is 32%.

Question: And the activity, % sensitization [4]?
Answer: Its activity, % sensitization is 38.3%.

Question: And the activity, % sensitization [5]?
Answer: The activity, % sensitization was 28.1%.

Question: What about the activity, % sensitization [6] of the same compound?
Answer: Its activity, % sensitization is 40.5%.

Question: For `O=C(N/N=C/c1cccc(OC(=O)c2ccco2)c1)c1ccc(F)cc1`, which activity [1] is on record?
Answer: The activity was 57.1%.

Question: And the activity [2]?
Answer: Its activity is 28.9%.

Question: And the activity, % sensitization [3]?
Answer: Its activity, % sensitization is 54.4%.

Question: And the activity, % sensitization [4]?
Answer: Its activity, % sensitization is 46.3%.

Question: What about the activity, % sensitization [5] of the same compound?
Answer: Its activity, % sensitization is 49.2%.

Question: What about the activity, % sensitization [6] of the same compound?
Answer: The activity, % sensitization was 40.8%.

Question: What does the source list for `Cc1c(P(=S)(c2ccccc2)c2ccccc2)[n+]2ccccc2n1CCc1ccccc1`?
Answer: activity [1]: 52%; activity [2]: 44.7%; activity, % sensitization [3]: 3.09%; activity, % sensitization [4]: 9.7%; activity, % sensitization [5]: 3.44%; activity, % sensitization [6]: 9.46%

Question: With `COc1cccc(NC(=O)c2ccc3c(c2)OCO3)c1` as the compound, how does the activity [1] read?
Answer: Its activity is 51.7%.

Question: What about the activity [2] of the same compound?
Answer: Its activity is 30.6%.

Question: What about the activity, % sensitization [3] of the same compound?
Answer: The activity, % sensitization was 51%.

Question: What about the activity, % sensitization [4] of the same compound?
Answer: The activity, % sensitization was 42.7%.

Question: And the activity, % sensitization [5]?
Answer: Its activity, % sensitization is 48%.

Question: And the activity, % sensitization [6]?
Answer: Its activity, % sensitization is 32.2%.

Question: What does the source list for `COC(=O)CSc1nc2cc(C)ccc2cc1C#N`?
Answer: activity [1]: 63.1%; activity [2]: 53.9%; activity, % sensitization [3]: 45.7%; activity, % sensitization [4]: 53.4%; activity, % sensitization [5]: 15.2%; activity, % sensitization [6]: 24.1%
